We go through ten molecules from PMC5540273 (PLoS ONE, 2017).

Among the test systems are TYRO3; ULK1; ULK2; ULK3; VRK2; WEE1; WEE2; WNK1; WNK2; WNK3; WNK4.
What all share (details): concentration: 1 μM, replicates: in singlicate; n = 1
Experiment [1] has as its system TYK2(JH2domain-pseudokinase).
Another experiment relates to T1, VEGFR2.
T1 construct: gene KDR

Another experiment concerns T2, VPS34.
T2 construct: gene PIK3C3

A further experiment concerns T3, YANK1.
T3 construct: gene STK32A

The next experiment deals with T4, YANK2.
T4 construct: gene STK32B

The next experiment relates to T5, YANK3.
T5 construct: gene STK32C

Another experiment relates to T6, YES.
T6 construct: gene YES1

A further experiment concerns T7, YSK1.
T7 construct: gene STK25

The next experiment concerns T8, YSK4.
T8 construct: gene MAP3K19
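Note: KINOMEscan kinase panel screen.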

Turning to `CN(C)S(=O)(=O)c1cc(-c2ccc3nccc(-c4cccc(S(N)(=O)=O)c4)c3c2)cnc1N` [GSK1669921], the “%Inh” value in [1] is reported as 23%; in the experiment on TYRO3, 0%; in the experiment with ULK1, 8%; with ULK2 it was 0%; in the experiment on ULK3 it was 6%; in the experiment on VEGFR2, 29%. Also, the “%Inh” value is 92.7% with VPS34; 7% with VRK2; 9% with WEE1; 17% in the experiment with WEE2; 0% in the experiment on WNK1; 0% with WNK2. Moreover, the “%Inh” value came to 0% with WNK3; 0% with WNK4; 31% in the experiment on YANK1; 0% in the experiment on YANK2; 2% in the experiment with YANK3; 1% in the experiment on YES. The “%Inh” value is recorded as 0% with YSK1 and 93.3% in the experiment on YSK4.

For the molecule `COC(=O)Nc1nc2cc(Oc3ccc(NC(=O)Nc4cc(C(F)(F)F)ccc4F)cn3)ccc2[nH]1.Cl.Cl` [GW681170], the “%Inh” value in [1] was determined as 12%; with TYRO3, 0%; in the experiment with ULK1 it was 0%; in the experiment with ULK2, 0%; in the experiment with ULK3, 13%; in the experiment with VEGFR2 it was 55%. For the same molecule, the “%Inh” value in the experiment with VPS34 stood at 8%; in the experiment with VRK2, 22%; with WEE1, 7%; in the experiment on WEE2, 0%; in the experiment with WNK1, 6%; with WNK2 it was 8%. Further, the “%Inh” value in the experiment with WNK3 was found to be 22%; with WNK4 it was 39%; with YANK1, 9%; in the experiment with YANK2, 16%; with YANK3, 0%; in the experiment on YES, 24%. Further, the figures for the “%Inh” value in the experiment on YSK1 and with YSK4 were 0% and 87%, respectively.

Regarding `c1ccc(-c2n[nH]cc2Nc2ccnc3ccccc23)nc1` [GW694077], the “%Inh” value was 96.6% in [1]; 0% with TYRO3; 17% in the experiment with ULK1; 12% in the experiment on ULK2; 8% in the experiment with ULK3; 23% in the experiment on VEGFR2. In addition, the “%Inh” value with VPS34 was determined as 39%; in the experiment on VRK2, 50%; with WEE1 it was 0%; in the experiment on WEE2 it was 0%; with WNK1, 0%; in the experiment with WNK2, 0%. The “%Inh” value with WNK3 was found to be 15%; with WNK4 it was 4%; in the experiment with YANK1 it was 0%; with YANK2 it was 0%; in the experiment on YANK3, 0%; in the experiment on YES it was 0%. Also, the results for the “%Inh” value in the experiment with YSK1 and with YSK4 were 12% and 99.1%, respectively.

As to `CC(C)(C)c1ccc2nccc(Nc3cccc(O)c3)c2c1` [GW856795], the “%Inh” value in experiment [1] is given as 32%; in the experiment with TYRO3, 0%; in the experiment on ULK1, 0%; with ULK2, 19%; in the experiment on ULK3 it was 0%; with VEGFR2, 50%. The “%Inh” value in the experiment with VPS34 is 52%; in the experiment on VRK2, 100%; in the experiment on WEE1, 0%; with WEE2, 13%; in the experiment on WNK1, 0%; in the experiment on WNK2 it was 0%. For the same molecule, the “%Inh” value with WNK3 was determined as 40%; in the experiment on WNK4, 0%; with YANK1, 0%; in the experiment on YANK2 it was 0%; with YANK3, 0%; in the experiment on YES it was 5%. The “%Inh” value in the experiment with YSK1 and in the experiment on YSK4 was 0% each time.

In the case of `Cn1cc(-c2ccc3c(c2)CCN3C(=O)Cc2cccc(F)c2)c2c(N)ncnc21` [GSK2603358], the “%Inh” value is 64% in [1]; 0% in the experiment on TYRO3; 14% in the experiment with ULK1; 0% in the experiment with ULK2; 27% in the experiment with ULK3; 75% with VEGFR2. The “%Inh” value worked out at 0% in the experiment on VPS34; 23% in the experiment with VRK2; 0% in the experiment with WEE1; 0% in the experiment on WEE2; 13% in the experiment with WNK1; 0% in the experiment on WNK2. For the same molecule, the “%Inh” value is reported as 48% with WNK3; 59% in the experiment with WNK4; 0% in the experiment on YANK1; 0% with YANK2; 4% in the experiment on YANK3; 22% in the experiment on YES. Moreover, the “%Inh” value in the experiment with YSK1 was found to be 31%; in the experiment on YSK4, 98.2%.

As for `Cc1cccc(Nc2nc(N[C@H]3CCNC3)ncc2C(N)=O)c1.Cl` [GSK2197149], the “%Inh” value in [1] is reported as 97.7%; in the experiment on TYRO3, 0%; with ULK1, 30%; in the experiment on ULK2, 11%; with ULK3 it was 42%; in the experiment on VEGFR2, 0%. In addition, the “%Inh” value with VPS34 is recorded as 13%; in the experiment on VRK2, 22%; in the experiment with WEE1, 0%; in the experiment on WEE2 it was 8%; with WNK1, 0%; in the experiment with WNK2, 0%. Also, the “%Inh” value with WNK3 is given as 0%; with WNK4, 0%; with YANK1, 19%; in the experiment with YANK2, 0%; in the experiment on YANK3 it was 18%; in the experiment with YES it was 41%. In addition, the entries for the “%Inh” value with YSK1 and in the experiment on YSK4 were 52% and 90%, respectively.

Consider `COc1cccc(NC(=O)NC2CCN(c3ccnc(Nc4cc(OC)c(OC)c(OC)c4)n3)C2)c1` (centres unmarked) [GSK1379763], for which the “%Inh” value in [1] is 38%; in the experiment with TYRO3, 0%; with ULK1 it was 3%; with ULK2, 0%; in the experiment on ULK3, 88%; with VEGFR2 it was 43%. The “%Inh” value in the experiment with VPS34 came to 20%; with VRK2, 0%; in the experiment on WEE1, 20%; with WEE2 it was 0%; in the experiment on WNK1, 8%; in the experiment on WNK2, 11%. Also, the “%Inh” value worked out at 26% with WNK3; 11% in the experiment on WNK4; 1% in the experiment with YANK1; 0% in the experiment on YANK2; 4% in the experiment with YANK3; 1% in the experiment with YES. Further, the “%Inh” value in the experiment with YSK1 was 6%; with YSK4 it was 31%.

Take `Cc1ccc(C(=O)Nc2ccc(Nc3ccnc4cc(-c5nccs5)ccc34)cc2O)cc1.Cl` [GW494702]: the “%Inh” value is on record as 15% in [1]; 19% with TYRO3; 4% in the experiment on ULK1; 0% in the experiment with ULK2; 3% with ULK3; 2% in the experiment with VEGFR2. Further, the “%Inh” value in the experiment with VPS34 worked out at 18%; with VRK2 it was 28%; in the experiment with WEE1, 0%; in the experiment on WEE2, 0%; in the experiment with WNK1 it was 6%; with WNK2, 41%. Further, the “%Inh” value with WNK3 stood at 38%; with WNK4 it was 39%; with YANK1, 9%; with YANK2, 0%; with YANK3, 11%; in the experiment on YES, 33%. In addition, the “%Inh” value in the experiment with YSK1 is 0%; in the experiment on YSK4 it was 30%.

On to `Nc1ncc(-c2cccnc2)c2scc(-c3ccc4c(c3)CCN4C(=O)Cc3ccccc3)c12` [GSK683281], for which the “%Inh” value amounted to 0% in experiment [1]; 15% with TYRO3; 7% in the experiment on ULK1; 0% with ULK2; 10% in the experiment with ULK3; 30% in the experiment on VEGFR2. In addition, the “%Inh” value in the experiment with VPS34 stood at 29%; in the experiment with VRK2, 0%; in the experiment with WEE1, 22%; in the experiment on WEE2, 17%; with WNK1, 17%; in the experiment with WNK2, 28%. For the same molecule, the “%Inh” value in the experiment on WNK3 was 12%; with WNK4, 0%; in the experiment with YANK1, 21%; with YANK2 it was 10%; in the experiment with YANK3 it was 29%; with YES, 28%. The figures for the “%Inh” value with YSK1 and with YSK4 were 27% and 46%, respectively.

Consider `Fc1ccc(-c2ncn(C3CCNCC3)c2-c2ccnc(Oc3ccc(-c4ccccc4)cc3)n2)cc1` [SB-245391], for which the “%Inh” value in experiment [1] was 84%; in the experiment with TYRO3, 0%; with ULK1, 54%; in the experiment with ULK2 it was 26%; with ULK3 it was 46%; in the experiment on VEGFR2, 12%. For the same molecule, the “%Inh” value in the experiment on VPS34 was 30%; in the experiment with VRK2, 41%; in the experiment on WEE1, 0%; with WEE2, 58%; with WNK1, 42%; with WNK2 it was 0%. For the same molecule, the “%Inh” value in the experiment on WNK3 is listed as 32%; in the experiment with WNK4, 0%; with YANK1, 90.8%; in the experiment with YANK2, 85%; in the experiment with YANK3, 86%; with YES it was 0%. In addition, the “%Inh” value is 18% with YSK1 and 47% in the experiment on YSK4.
